# From PubChem BioAssay (NCI)
# About 83,000 compounds went through this panel and 20% of them were active in at least one assay; those are over-represented in the sample as a whole.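 48-hour exposure, single concentration, 96-well plates; percent growth endpoint where 0 means no net growth. Active: below 10.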 Unmarked numbers belong to inactive results. Activity calls are given as the source filed them.
# Tested on: MCF7 breast
# Assay: NCI-60 one-dose screen, 48 h (100 = growth as untreated, 0 = no growth, -100 = all killed)
# Conditions: 10 µM unless noted
# Experimental: Growth inhibition of the MCF7 human tumor cell line is measured as a screen for anti-cancer activity. Cells are grown in 96 well plates and exposed to the test compound for 48 hours. Compounds are tested at a single concentration, which is 10^-5 M for most compounds. The reported endpoint is percent growth (GI% or GIPRCNT), where numbers from 0 - 100% represent growth inhibition, and numbers from -100% - 0 represent cell death. For example, a value of 40 represents 60% growth inhibition. A value of 0 means no net growth occurred over the course of the experiment. A value of -40 indicates 40% of cells at the beginning of the experiment died by the end of the experiment. A value of -100 means all cells are dead at the end of the experiment.
# NCI-60 Human Tumor Cell Lines Screen was performed using the standard one-dose NCI protocol, which is described in more detail at https://dtp.cancer.gov/discovery_development/nci-60/default.htm.
# Compounds with GIPRCNT values below 10 were considered active. Activity score was based on GIPRCNT using the following formula: […]
# Score is 0 for GIPRCNT values of 100 or above, 50 for GIPRCNT values of 0, and 100 for GIPRCNT values of -100.
row,Compound,growth
1,COC1CC2c3ccccc3C1C(C)=[N+]2C (stereo not given),97.3%
2,COC(=O)[C@@H](NC(=O)c1cn(CCC2CCCCC2)c2ccccc12)C(C)(C)C,75%
3,[Cl][Hg][n]1c(-c2ccco2)nc2ccccc21,74.9%
4,CC1(C)N=C(N)N=C(N)N1c1ccc(CCCCc2ccc(Cl)c(S(=O)(=O)F)c2)c(Cl)c1,19.1%
5,COC(=O)[C@@H](C)C[C@H](Cc1ccccc1)NC(=O)c1csc([C@@H](C[C@H](C(C)C)N(C)C(=O)C2(NC(=O)[C@H]3CCCCN3C)CC2)OC(C)=O)n1,18.9%
6,CC[C@H](C)[C@H](NC(=O)[C@H]1CCCCN1C)C(=O)N(C)[C@H](C[C@@H](OC(C)=O)c1cccc(C(=O)N[C@@H](Cc2ccccc2)C[C@H](C)C(=O)O)n1)C(C)C,14.7%
7,CC(C)(C)C(=O)OCOP(=O)(NCc1ccccc1)C1CCCN(O)C1=O (stereo not given),19.3%
8,Oc1ccc2c3c1OC1[C@@H](O)CC[C@@]4(O)[C@@H](C2)N(CC2CCC2)CC[C@]314 (stereo not given in full),92.5%
9,COC(=O)[C@@H](C)C[C@H](Cc1ccccc1)NC(=O)c1csc([C@@H](C[C@H](C(C)C)N(C)C(=O)[C@@H](NC(=O)C23CC(NC(C)=O)(C2)C3)C2CC2)OC(C)=O)n1,18.9%
10,O=Cc1cn(Cc2ccc(Cl)cc2)c2ccccc12,55.5%
11,CS(=O)(=O)CCN1CC2CCCC(C2)C1,92.3%
12,O[C@H](CN1CC1)[C@@H](O)CN1CC1,41.7%
13,COc1cc(/C=N/C2=C(C#N)C(c3ccco3)c3c(c4cc(C)ccc4oc3=O)O2)cc(OC)c1OC (stereo not given),70.1%
14,O=C1CC2(CC3(Cl)C(Cl)=C(Cl)C2(Cl)C3(Cl)Cl)C(=O)O1 (stereo not given),99.4%
15,COc1ccc2c(c1)c(-c1nc(-c3cn(C)c4ncccc34)cs1)cn2CCN1CCOCC1,13.5%
16,CC(=O)OC1CCC2(C)C(CCC3C2CC(=O)C2(C)C3CC(Sc3ccc(N(CCCl)CCCl)cc3)C2C(C)=O)C1 (stereo not given),74.2%
17,O=C1C2CCC1C(N1CCCC1)CC2 (stereo not given),94.7%
18,COc1cc2c(c(OC)c1OC)-c1ccc([O-])c(=O)cc1[C@@H](NC(C)=O)CC2.COc1cc2c(c(OC)c1OC)-c1ccc([O-])c(=O)cc1[C@@H](NC(C)=O)CC2.[Cu+2],11%
19,CC(=O)C(c1c(O)c2ccccc2oc1=O)c1cc(=O)oc2c1ccc1ccccc12 (stereo not given),91.3%
20,O=C1OCCC1Br (stereo not given),101%

row,Compound,growth
1,N#C[Se]Cc1cc(-c2ccccc2)n(-c2ccc(S(N)(=O)=O)cc2)n1,-26.1% (active)
2,Fc1ccc2c(c1)c(-c1nc(-c3c[nH]c4ncccc34)cs1)cn2CCCCN1CCCCC1,-75.3% (active)
3,O=P(N1CC1)(N1CC1)N1CCc2ccccc21,86.5%
4,O=C(N/N=C/c1ccc(N(CCCl)CCCl)cc1)c1cccc2ccccc12,35.4%
5,CC1=C2[C@@H](CC1)[C@]1(C)O[C@@](C(C)C)(C[C@H]1O)[C@H]2OC(=O)C1CC1c1ccccc1 (stereo not given in full),92.2%
6,COc1cc([N+](=O)[O-])c2nc(C)ccc2c1[N+](=O)[O-],69.1%
7,N/C(=N\N=C\c1ccc(-c2ccccc2)cc1)N[N+](=O)[O-],13.6%
8,C=CC[n+]1ccc(-c2cc[n+](CC=C)cc2)cc1,89.7%
9,CC(=O)OC1C(OC/C2=C/C3[C@@H](C(C)C)CC=C(C)[C@@H]3CC(OC(=O)/C=C/c3cn(C)cn3)[C@]3(C)C=C[C@@]2(O)O3)OCC(O)C1O (stereo not given in full),13.5%
10,COC(=O)[C@@H](C)C[C@H](Cc1ccccc1)NC(=O)c1cccc([C@@H](C[C@H](C(C)C)N(C)C(=O)[C@@H](NC(=O)[C@H]2CCCCN2C)C(C)C)OC(C)=O)n1,21.3%
11,CCCCCCCCCCCCCCCCCC1OC[C@H](COC(=O)O[C@@H](C(=O)O[C@H]2C[C@@]3(O)[C@@H](OC(=O)c4ccccc4)[C@@H]4[C@]5(OC(C)=O)CO[C@@H]5C[C@H](O)[C@@]4(C)C(=O)[C@H](OC(C)=O)C(=C2C)C3(C)C)[C@@H](NC(=O)c2ccccc2)c2ccccc2)O1 (stereo not given in full),25.9%
12,COC[C@@H]1C[C@@]2(C)[C@@H](CC[C@@H]3[C@@H]2CC[C@@]2(C)[C@H]3CC[C@]2(C)O)CC1=O,92.7%
13,O=C1C=C(N2C3C4CCC(C4)C32)C(=O)C=C1c1ccccc1 (stereo not given),62.4%
14,COc1cc(/C=C/[N+](=O)[O-])cc(OC)c1,-59.1% (active)
15,COc1ccc(/C=C\c2cc(OC)c(OC)c(OC)c2)c(NS(=O)(=O)c2ccc(F)cc2)c1O,9.22% (active)
16,C/C(=C\c1cc(C(F)(F)F)nn1CCNC(=O)OC(C)(C)C)[C@@H]1C[C@@H]2O[C@]2(C)CCC[C@H](C)[C@H](O)[C@@H](C)C(=O)C(C)(C)[C@@H](O)CC(=O)O1,31.2%
17,C1CCC([PH+](C2CCCCC2)C2CCCCC2[PH+](C2CCCCC2)C2CCCCC2)CC1.O=C(C1[CH-]CCCC1)C1CCCC[N-]1.[Au] (stereo not given),-42.9% (active)
18,O=C1C2C(C(=O)[N]1[Hg][c]1cccs1)C1(Cl)C(Cl)=C(Cl)C2(Cl)C1(Cl)Cl (stereo not given),-13.1% (active)
19,O=[N+]([O-])c1ccc([Se]C2CCCCC2Cl)c([N+](=O)[O-])c1 (stereo not given),91.4%
20,Cc1ccc(Nc2nc3c(s2)C2=CC[C@@H]4[C@H](CC[C@]5(C)C(=O)CC[C@@H]45)[C@@]2(C)CC3)cc1,13.9%
